This note sets out measurements from PubChem BioAssay (EPA / NIEHS).

Inconclusive results are not listed. Activity calls are given as the source filed them. Rule for the calls: active = hit-call score of the fitted dose curve at least 0.9, where 1 is the maximum; inconclusive = response in the unintended direction; inactive = score below 0.9.

A short description of experiment [1]: ATG_M_06_TRANS: Attagene TRANS-FACTORIAL HepG2 Assay for M06 Transcription Factor (Internal Marker) (AID 2282983).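 Note: reporter transcript level by RT-PCR then capillary electrophoresis fluorescence.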 Particulars: HepG2 Attagene TRANS M06 internal marker reporter. The method, boiled down:
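After a 24 h chemical treatment of transfected HepG2, RNA underwent DNase I treatment, reverse transcription and reporter-specific PCR; labelled, HpaI-digested products were sized by capillary electrophoresis. Signal increase relative to DMSO defined activity.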

Experiment [2] concerns the target Bile acid receptor (Homo sapiens) (UniProt Q96RI1). The experiment in a line: ATG_FXR_TRANS: Attagene TRANS-FACTORIAL HepG2 Assay for Farnesoid X Receptor (FXR) (AID 2282979).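 Note: hits raise reporter mRNA above DMSO so AC50 marks FXR activation.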 Particulars: HepG2 Attagene TRANS FXR-GAL4 reporter transcription. The method, boiled down: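 Read-out: fluorescent reporter transcripts quantified by capillary electrophoresis after RT-PCR of total RNA. Source cells were HepG2 transiently carrying chimeric NR-GAL4 plus GAL4-UAS reporter units, dosed 24 h. Activity fitted upward relative to DMSO baseline.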

Sequence of Bile acid receptor (Homo sapiens) (Q96RI1 whole entry, looked up, the tested form may be a part): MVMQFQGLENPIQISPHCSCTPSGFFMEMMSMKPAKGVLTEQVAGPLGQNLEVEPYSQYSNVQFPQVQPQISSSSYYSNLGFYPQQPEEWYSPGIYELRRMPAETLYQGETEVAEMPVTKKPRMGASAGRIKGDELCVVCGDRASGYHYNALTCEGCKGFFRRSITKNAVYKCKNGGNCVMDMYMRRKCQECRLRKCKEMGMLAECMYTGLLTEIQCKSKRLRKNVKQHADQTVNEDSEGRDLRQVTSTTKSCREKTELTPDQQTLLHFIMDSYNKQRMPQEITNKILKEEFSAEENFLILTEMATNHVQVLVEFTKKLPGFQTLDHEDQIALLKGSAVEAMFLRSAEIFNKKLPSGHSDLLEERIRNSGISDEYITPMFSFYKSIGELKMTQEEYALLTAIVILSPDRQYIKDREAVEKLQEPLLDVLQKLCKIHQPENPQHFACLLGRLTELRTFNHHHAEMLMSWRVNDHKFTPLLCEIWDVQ

`CCOC(=O)c1ccc(O)cc1`: in experiment [1], the compound was called inactive.
`CCCCOCCOCCOCc1cc2c(cc1CCC)OCO2`: the compound was classed as inactive in experiment [2].
Still for that read-out and setting: next, `O=C(O)C1(C(=O)Nc2ccc(Cl)cc2Cl)CC1`: “inactive”.
For the compound `C=CCOC(Cn1ccnc1)c1ccc(Cl)cc1Cl` (centres undefined), the call in experiment [1] was inactive.
